# Records with an inconclusive call do not appear. Where a call stands in place of a potency, no number is given. Unmarked numbers belong to inactive results. Calls of active or inactive are those of the source. Calls follow the shape of the dose curve; as a rule, active = well fitted curve in the direction sought with a large enough effect; inconclusive = small, poorly fitted or top-dose-only effect, or another doubt; inactive = no such curve, though single readings can be large; an effect the other way counts as inactive or inconclusive.
# Legend:
# [1] = target: Cellular tumor antigen p53 (Homo sapiens) (UniProt P04637); test: Primary qHTS for small molecule compounds that upregulate eGFP-tagged delta133p53alpha (in N-terminal) cells. (AID 2060322); details: NCI-H358 eGFP-delta133p53alpha fluorescence, 24 h; activation: stronger effect = higher value; also: nearly all actives have a fitted effect of over 75% in size; also: potency is read from the fitted curve at half-maximal effect;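 as to activation: cells pre-induced with doxycycline then dosed without doxycycline; series mostly up to about 56 µM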
# Sequence of Cellular tumor antigen p53 (Homo sapiens) (P04637 whole entry, looked up): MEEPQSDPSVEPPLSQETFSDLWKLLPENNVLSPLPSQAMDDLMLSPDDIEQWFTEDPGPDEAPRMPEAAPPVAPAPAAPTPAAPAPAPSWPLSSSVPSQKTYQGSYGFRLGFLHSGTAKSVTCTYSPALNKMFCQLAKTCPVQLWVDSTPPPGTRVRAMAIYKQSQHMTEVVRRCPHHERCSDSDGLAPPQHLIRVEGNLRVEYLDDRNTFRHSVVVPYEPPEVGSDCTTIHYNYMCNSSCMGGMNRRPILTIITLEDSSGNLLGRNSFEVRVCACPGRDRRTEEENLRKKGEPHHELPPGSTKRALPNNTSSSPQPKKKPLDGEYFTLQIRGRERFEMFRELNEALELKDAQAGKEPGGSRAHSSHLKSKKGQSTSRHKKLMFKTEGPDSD
# Outline: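 NCI-H358 cells pre-induced 24 h with 10 ng/ml doxycycline for eGFP-delta133p53alpha, plated dox-free and exposed 24 h at 37C to titrated compounds. Fixed, Hoechst-stained; gated GFP peak intensity by laser scanning cytometry, normalized to DMSO (0%) and 57.5 uM 5-azacytidine (100%).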
# [2] = target: Aldehyde dehydrogenase, mitochondrial (Homo sapiens) (UniProt P05091); test: qHTS for Inhibitors of the Aldehyde Dehydrogenase Family (ALDH2) Primary screen (AID 2061308); also: nearly all actives have a fitted effect of over 55% in size
# [3] = target: Retinaldehyde dehydrogenase 3 (Homo sapiens) (UniProt P47895); test: qHTS for Inhibitors of the Aldehyde Dehydrogenase Family (ALDH1A3) Primary screen (AID 2061315)
SMILES,activation [1] [%],Potency [2],Potency [3],Potency [1]
C=C1CCC2C(C)(C)C(O)CCC2(C)C1CCC(C)CCOC(=O)CCC(=O)O (stereo unspecified),-3.82,inactive,inactive,
CC1(C)CC[C@]2(C(=O)O[C@@H]3O[C@H](CO)[C@@H](O)[C@H](O)[C@H]3O)CC[C@]3(C)C(=CCC4[C@@]5(C)CC[C@H](O[C@@H]6O[C@H](C(=O)O)[C@@H](O)[C@H](O[C@@H]7O[C@H](CO)[C@H](O)[C@H](O)[C@H]7O)[C@H]6O)C(C)(C)C5CC[C@]43C)C2C1 (stereo partly specified),-9.92,inactive,inactive,
Oc1ccc2c(-c3c(-c4ccccn4)nn4c3CCC4)ccnc2c1,,inactive,inactive,26.9 µM (active)
O=C1CCC=CC1(O)C(=O)OCc1ccccc1O[C@@H]1O[C@H](CO)[C@@H](O)[C@H](O)[C@H]1O (stereo partly specified),15.3,inactive,inactive,
CC(=O)OC1CC2(C)C(CCC(C)C23Cc2c(O)cc(CO)c(C=O)c2O3)C(C)(C)C1O (stereo unspecified),23.7,inactive,inactive,
CC1(C)Oc2ncnc(N)c2N=C1c1ccc(C2CCC(CC(=O)O)CC2)cc1 (stereo unspecified),-4.46,inactive,inactive,
CC(C)(O)c1ccc2c(c1)C(=O)C[C@H]1[C@](C)(C(=O)O)CCC[C@]21C,-1.53,inactive,inactive,
COc1ccc(S(=O)(=O)Nc2cc(Cl)cc(Cl)c2OC)cc1N1CCNCC1,8.04,inactive,inactive,
C=C1C(=O)OC[C@H]2C(C(=O)O)=CC3CC(C)(C)C[C@@]132 (stereo partly specified),13.4,inactive,inactive,
CC1=C(C(=O)OC2OC(COC3OC(CO)C(O)C(O)C3O)C(O)C(O)C2O)C(C)(C)CCC1 (stereo unspecified),-14.5,inactive,inactive,
CC(C)=CCc1cc(O[C@@H]2O[C@H](CO[C@@H]3OC[C@](O)(CO)[C@H]3O)[C@@H](O)[C@H](O)[C@H]2O)ccc1O,22.1,inactive,inactive,
COc1ccc(CCC(=O)O)c(O[C@@H]2O[C@H](CO)[C@@H](O)[C@H](O)[C@H]2O)c1,-13.7,inactive,inactive,

# Source: PubChem BioAssay (NCATS)
